# DT40 TDP1 CPT – growth inhibition of DT40 Tdp1-/-;hTDP1 cells with camptothecin (screen for TDP1 inhibitors). 420,000 tested, 12% active. chicken DT40 Tdp1-/-;hTDP1 cells + 20 nM CPT, ATP luminescence, 48 h. Potency, µM (titrated, usually from 46.2 µM), for inactives: at the highest dose activity change, negative = growth inhibition, most hits filed as inhibitors; also: potency is read from the fitted curve at half-maximal effect; nearly all actives have a fitted effect of over 55% in size
#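 Chicken DT40 Tdp1-/- cells complemented with human TDP1, 400 cells/well, exposed to compounds plus 20 nM camptothecin for at least 48 h at 37 C; viability read as ATP content by CellTiter-Glo luminescence.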
# ELG1 DNA repair – inhibitors of ELG1-dependent DNA repair in HEK293T cells. AID 504467. 330,000 tested, 2.3% active. HEK293T ELG1-luciferase reporter, luminescence, 16 h; DNA damage induced by 5-fluorouridine. Potency, µM (series often up to 46.1 µM), for inactives: at the top dose activity change, negative = inhibition, usual class: inhibitors; also: potency is read from the fitted curve at half-maximal effect; nearly all actives have a fitted effect of over 55% in size
#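 Cells (2,000 per well) received 5-fluorouridine plus test compound or DMSO and were incubated 16 hr at 37 °C, 5% CO2. Luciferase activity was read by luminescence 30 min after ONE-Glo addition; signal suppression marked inhibition of damage-induced ELG1 function.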
# HT1080 IDH1KD tx – kills HT-1080 cells with IDH1 knockdown | Potency, µM (doses to about 46.1 µM), for inactives: top-dose activity, negative = toxicity, usual class: cytotoxic | HT-1080 IDH1 knockdown viability, ATP luminescence, 48 h | 360,000 tested, 2% active;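 also: potency is read from the fitted curve at half-maximal effect; 0% = DMSO wells and -100% = cell-free medium wells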
#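 Using the IDH1-knockdown HT-1080 line run in the same batch and compound series as the NT line, viability after 48 h at 37 °C was determined by CellTiter-Glo luminescence and expressed as % activity.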
# IL-1B inflam inh – inflammasome signaling inhibition, IL-1 beta readout; activity change, % at 57.5 µM; THP-1 LPS/ATP IL-1B secretion, AlphaLISA, 16 h; stronger effect = lower value; AID 743279; 360,000 tested, 4.7% active; in the data active = activity change below about -50%; inconclusive = mostly about -30% to -49%
#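 THP-1 cells pretreated 1 hr with compounds (up to 57.5 uM final), then stimulated with LPS (250 ng/mL final) plus ATP (1.25 mM final); secreted IL-1B measured by AlphaLISA after 16 hr, decreased signal indicating inhibition.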
# TDP1 cell noCPT – qHTS for Inhibitors of human tyrosyl-DNA phosphodiesterase 1 (TDP1): qHTS in cells in absence of CPT | DT40 Tdp1-/- hTDP1 cells, no CPT, ATP luminescence, 48 h | 420,000 tested, 15% active | Potency, µM (top dose mostly 46.2 µM), inactives show top-dose activity change, negative = growth inhibition, hits mostly inhibitors; also: potency is read from the fitted curve at half-maximal effect; nearly all actives have a fitted effect of over 55% in size
#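 Readout: luminescence from CellTiter-Glo after 30 min in the dark at RT. Cells: DT40 Tdp1-/- with stable hTDP1, 400/well. Exposure: compounds alone, ≥48 hr, 37 °C.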
# HT1080NT lethal – kills 2HG-producing HT-1080-NT fibrosarcoma cells; 360,000 tested, 1.6% active; HT-1080-NT fibrosarcoma viability, CellTiter-Glo ATP luminescence, 48 h; Potency, µM (highest dose often 46.1 µM), for the others: top-dose activity, negative = less viability, actives largely listed as cytotoxic;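 also: NT is the 2HG producing partner of a matched IDH1 knockdown line; potency is read from the fitted curve at half-maximal effect; 0% = DMSO-treated cells and -100% = media-only wells without cells; nearly all actives have a fitted effect of over 55% in size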
#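 HT-1080-NT; 750 cells/well; 5% FBS RPMI; 48 h compound, 37 degrees C; CellTiter-Glo luminescence; curve fitting and curve-class assignment.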
# An asterisk follows results filed as active; ? = inconclusive; nt = not tested or not shown. In the library only some 19% were active in any assay of this set; here they are far more common. Unless noted, calls follow the shape of the dose curve; as a rule, active = well fitted curve in the direction sought with a large enough effect; inconclusive = small, poorly fitted or top-dose-only effect, or another doubt; inactive = no such curve, though single readings can be large; an effect the other way counts as inactive or inconclusive. Unless noted, % is scaled to controls: 0 for no effect and ±100 for the full control effect.
SMILES,DT40 TDP1 CPT,ELG1 DNA repair,HT1080 IDH1KD tx,IL-1B inflam inh,TDP1 cell noCPT,HT1080NT lethal
COc1ccc(/C=N/NC(=O)c2ccccc2OC)cc1COc1ccccc1[N+](=O)[O-],18µM*,13µM*,?,-11,29µM*,?
O=C(c1cnc(Cl)c(Cl)c1)N1CCN(S(=O)(=O)c2ccc3ccccc3c2)CC1,?,1%,-10%,-102*,16µM*,-10%
CCCOc1ccc(F)cc1-c1cc(C(=O)NCc2cc(OC)cc(OC)c2)[nH]n1,18µM*,nt,-26%,-21,?,-23%
CC1(C)O[C@H]2[C@@H](O1)[C@@H](C(=O)Nc1cc(F)ccc1F)O[C@@H]1OC(C)(C)O[C@@H]12,-7%,nt,nt,nt,-6%,nt
Cc1nc2ccc(NC(=O)c3ccc(Cl)c(NC(=O)c4cccs4)c3)cc2s1,?,-20%,-18%,37,21µM*,-15%
COc1ccc2sc(-c3ccc(S(C)(=O)=O)cc3)c(-c3ccc(SC)cc3)c2c1,26µM*,13%,-3%,-10,?,0%
COc1cc(NC(=S)NC(=O)c2ccccc2C)ccc1NC(=O)c1cccs1,?,13µM*,-15%,14,?,-8%
Cc1oncc1C(=O)Nc1ccc2ccccc2c1,-17%,?,-7%,-17,-23%,-8%
CCn1c(C)cc(/C=C2/SC(=O)N(CC(=O)N3CCCC3)C2=O)c1C,-4%,?,0%,-13,-24%,6%
CCCCCCOC(=O)C(C#N)c1nc2ccccc2nc1N1CCN(CC)CC1 (stereo unspecified),?,-26%,23µM*,?,21µM*,16µM*
CN1CCCC(OC(=O)c2ccccc2F)C1 (stereo unspecified),-3%,12%,5%,0,17%,1%
CCC/C=C/c1ccc(CN2C(C)C(=O)N(Cc3cn(CCOCOC)nn3)CCS2(=O)=O)cc1 (stereo unspecified),-13%,nt,10%,12,?,1%
N#C/C(=C/c1ccc(N2CCCCCC2)o1)c1ccc(Cl)cc1,15µM*,?,2.2µM*,-102*,18µM*,5.6µM*
COc1ccc(NC(=O)CSc2nc(C3CC3)nc3ccccc23)cc1,?,-16%,?,?,?,?
CCOC(=O)c1c(NC(=O)c2cc(CC)on2)sc(C)c1C,-1%,nt,nt,nt,-21%,nt
COc1ccc(C2(C)NC(=O)N(CC(=O)c3cc(C)n(C4CC4)c3C)C2=O)cc1 (stereo unspecified),?,10%,0%,18,?,-4%
Cc1sc2ncnc(Sc3nnnn3-c3ccc(Cl)cc3)c2c1C,?,?,?,-70*,?,?
CC(C)(C)OC(=O)N1CCC(NC(=O)c2nc[nH]c2C(=O)N2CCN(c3ccccc3)CC2)CC1,?,-6%,-1%,-13,?,0%
CN(C)CCCNC(=O)C[C@H]1C[C@H](C(=O)N2CCCCC2)[C@@]2(CCc3ccccc3)c3[nH]c4cc(-c5ccco5)ccc4c3CCN2C1=O,?,?,?,-8,?,26µM*
COc1cccc(-n2c(=O)c3c(C)c(C(=O)N(C)C)sc3n(Cc3ccc(F)cc3Cl)c2=O)c1,?,nt,nt,nt,18µM*,nt
COc1ccc(C(=O)C=Cc2cccs2)c(O)c1,?,nt,-18%,-54*,?,-19%
Cc1ccc(S(=O)(=O)N(C)c2ccc(OCC(=O)Nc3ccc(S(C)(=O)=O)cc3)cc2)cc1,18µM*,nt,-1%,-5,16µM*,-1%
Cc1ccc(F)cc1NC(=O)c1cnccn1,-28%,-6%,11%,0,-7%,13%
CCCOc1ccc(C2C(C(=O)c3ccc(C)o3)=C(O)C(=O)N2Cc2ccco2)cc1OCC (stereo unspecified),?,-6%,1%,-5,23µM*,14%
Cc1csc(=O)n1CCC(=O)OCC(=O)Nc1ccc(F)c(F)c1F,0%,5%,9%,3,-2%,-2%
SMILES,DT40 TDP1 CPT,ELG1 DNA repair,HT1080 IDH1KD tx,IL-1B inflam inh,TDP1 cell noCPT,HT1080NT lethal
O=C(O)CC/C(=N\Nc1ccc(S(=O)(=O)N2CCCC2)cc1[N+](=O)[O-])c1cccs1,-26%,21µM*,33µM*,9,-30%,?
COc1ccccc1-c1cc(C(=O)NCCc2ccccc2)no1,13µM*,?,?,14,15µM*,-23%
C[C@@H](NC(=O)Cn1ccc(N)nc1=O)c1cccc2ccccc12,?,23%,7%,-8,12%,8%
Cc1cc(C)c(S(=O)(=O)N2CCN(C(=O)C3COc4ccccc4O3)CC2)c(C)c1 (stereo unspecified),13µM*,?,-5%,-2,9.2µM*,-18%
Cc1c(C(=O)Nc2cccc(C(F)(F)F)c2)oc2ccc(S(=O)(=O)N(C)C3CCCCC3)cc12,12µM*,nt,nt,nt,13µM*,nt
CC(=O)Nc1ccc(S(=O)(=O)NC2CC3CCC2C3)cc1 (stereo unspecified),?,?,-1%,8,-25%,-16%
Cc1ccc2c(c1)c1c3n2CCN(C=O)C3CCC1 (stereo unspecified),-9%,3%,-8%,-5,-5%,-2%
COc1cc(NC(=O)CCn2c(=S)oc3ccccc32)cc(OC)c1OC,7%,-7%,9%,188,-12%,7%
c1ccc2sc(C3CCN(Cc4nnnn4Cc4ccc5c(c4)OCO5)CC3)nc2c1,?,?,-4%,-4,18µM*,-3%
CC1=C(C(=O)N(C(C)C)C(C)C)CC(CC(=O)NCc2cccs2)C(=O)N1Cc1ccc(C(C)(C)C)cc1 (stereo unspecified),?,nt,?,-59*,23µM*,?
CCCCC[C@H]1CN(CCc2ccccc2)C(=O)[C@@H]1CC(=O)NCc1ccc(OC)cc1,?,-2%,-3%,-78*,18µM*,-4%
COC(=O)c1ccccc1COc1cccn2c(N(C)CC3CC3)c(C)nc12,?,nt,?,-13,18µM*,?
CCc1cccc(NC(=O)Nc2ccc3c(c2)N(C)C(=O)c2ccccc2S3)c1,?,nt,nt,nt,23µM*,nt
Cc1cc(C(=O)NC2CCCc3ccccc32)ccc1[N+](=O)[O-] (stereo unspecified),?,14%,?,-14,?,-46%
CCc1nc(SCC(=O)NNC(=O)C(C)C)c2ccccc2n1,12%,0%,-15%,-30,5%,-13%
O=S(=O)(Nc1ncnc2sc3c(c12)CCC3)c1ccc(Cl)s1,?,0%,-25%,41,13µM*,-1%
